# Laboratory results taken from PubChem BioAssay (EPA / NIEHS).
# Records with an inconclusive call do not appear. Activity calls are given as the source filed them. Rule for the calls, unless noted: active = hit-call score of the fitted dose curve at least 0.9, where 1 is the maximum; inactive = score below 0.9.
# Columns and labels:
# [1] = CCTE_Simmons_MITO_basal_resp_rate: CCTE's HepG2 Seahorse XF Respirometric Screening Assay at Basal Respiratory State, Simmons Lab (AID 2284001); details: actives raise or lower the signal
# Summary of the method: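 HepG2 cells were given test chemicals at 7 concentrations, 125 nM to 100 uM final, and oxygen consumption rate was read every 6 min (3 min mix, 3 min measure) over 72 min. Basal-phase OCR was fitted bidirectionally against DMSO.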
# [2] = CCTE_Simmons_MITO_max_resp_rate: CCTE's HepG2 Seahorse XF Respirometric Screening Assay at Maximal Respiratory State [uncoupled], Simmons Lab (AID 2284002); details: actives raise or lower the signal
# Summary of the method: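 HepG2, Seahorse XF96, maximal OCR post-FCCP. Cpd 125 nM–100 uM final (7 conc), n=3 biological. Kinetic reads every 6 min (3 min mix/3 min measure) over 72 min; fit bidirectional vs DMSO.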
# [3] = CCTE_Simmons_MITO_inhib_resp_rate: CCTE's HepG2 Seahorse XF Respirometric Screening Assay at Inhibited Respiratory State [full ETC block], Simmons Lab (AID 2284006); details: actives raise or lower the signal
# Summary of the method: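 Inhibited respiration was taken as HepG2 oxygen consumption after rotenone/antimycin A, which followed test-compound and FCCP injections. Chemicals were tested at seven final concentrations from 125 nM to 100 uM. Activity was fitted bidirectionally relative to DMSO.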
# [4] = CCTE_Simmons_MITO_viability: CellTiter-Glo Viability Assessment for CCTE's HepG2 Seahorse XF Respirometric Screening Assay [post-hoc], Simmons Lab (AID 2284007; active = hit-call score of the fitted dose curve at least 0.9, where 1 is the maximum;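 for AC50: cells exposed to chemical for 90 min before the ATP read; actives lower ATP signal relative to DMSO baseline meaning reduced viability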)
# Summary of the method: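 HepG2 cells; test chemical 7 conc. (125 nM–100 uM final) × 90 min; then luminescent ATP detection. DMSO vehicle. Positive control dichlone, 8 conc. from 10 nM to 100 uM final. Loss-of-signal endpoint.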
# [5] = molecular target: Nucleoli Translocation, AR (gene 367) (UniProt P10275); assay: UPITT_HCI_U2OS_AR_TIF2_Nucleoli_Antagonist: University of Pittsburgh U2OS Androgen Receptor-Transcriptional Intermediary Factor 2 (AR-TIF2) Antagonism High Content Imaging Assay for Nucleoli Translocation (AID 2283997; active = hit-call score of the fitted dose curve at least 0.9, where 1 is the maximum)
# Sequence of Nucleoli Translocation, AR (gene 367) (P10275 whole entry, looked up): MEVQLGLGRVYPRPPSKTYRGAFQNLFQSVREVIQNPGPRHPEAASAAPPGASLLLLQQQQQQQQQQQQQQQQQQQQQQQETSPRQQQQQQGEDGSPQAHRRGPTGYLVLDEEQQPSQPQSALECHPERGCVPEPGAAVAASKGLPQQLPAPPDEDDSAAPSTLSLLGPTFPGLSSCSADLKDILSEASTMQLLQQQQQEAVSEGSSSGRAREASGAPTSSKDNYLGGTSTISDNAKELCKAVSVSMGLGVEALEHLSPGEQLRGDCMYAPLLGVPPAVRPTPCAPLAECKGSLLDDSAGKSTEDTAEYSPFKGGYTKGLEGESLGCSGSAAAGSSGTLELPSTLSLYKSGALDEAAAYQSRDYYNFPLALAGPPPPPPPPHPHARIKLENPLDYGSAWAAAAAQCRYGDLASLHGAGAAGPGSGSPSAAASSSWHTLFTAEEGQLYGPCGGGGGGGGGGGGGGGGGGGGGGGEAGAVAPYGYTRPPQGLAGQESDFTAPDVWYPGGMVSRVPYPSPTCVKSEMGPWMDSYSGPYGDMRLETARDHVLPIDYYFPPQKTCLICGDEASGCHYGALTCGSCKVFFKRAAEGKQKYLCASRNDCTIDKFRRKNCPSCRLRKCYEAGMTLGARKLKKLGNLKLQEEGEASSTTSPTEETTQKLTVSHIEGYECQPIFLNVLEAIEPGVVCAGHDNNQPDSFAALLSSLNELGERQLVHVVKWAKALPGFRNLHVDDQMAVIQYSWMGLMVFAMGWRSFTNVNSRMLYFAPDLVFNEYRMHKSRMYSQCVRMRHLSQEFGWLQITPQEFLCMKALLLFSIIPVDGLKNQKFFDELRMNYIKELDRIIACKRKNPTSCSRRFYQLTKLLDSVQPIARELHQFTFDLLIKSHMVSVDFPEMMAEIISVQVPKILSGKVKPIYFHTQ
# Summary of the method: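 U2OS cells expressing RFP-tagged human AR and GFP-tagged TIF2 were imaged by high-content fluorescence microscopy for red AR signal in the nucleolar region. Compounds were screened at 20 uM final (0.2% DMSO), with activity fitted relative to DHT as baseline.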
# [6] = molecular target: Nucleoli Translocation, AR (gene 367) (UniProt P10275); assay: UPITT_HCI_U2OS_AR_TIF2_Nucleoli_Agonist: University of Pittsburgh U2OS Androgen Receptor-Transcriptional Intermediary Factor 2 (AR-TIF2) Agonism High Content Imaging Assay for Nucleoli Translocation (AID 2283998; active = hit-call score of the fitted dose curve at least 0.9, where 1 is the maximum)
# Summary of the method: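 RFP-AR / GFP-TIF2 cells; cpds diluted in serum-free medium; single-point screen 20 uM final (0.2% DMSO), actives confirmed in triplicate; conc-response 0.195–50 uM final (0.5% DMSO). Readout: nucleolar red fluorescence, positive direction vs DMSO.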
# [7] = molecular target: Ratio of Nucleoli Translocation and Cytoplasm, AR (gene 367) (UniProt P10275); assay: UPITT_HCI_U2OS_AR_TIF2_Nucleoli_Cytoplasm_Ratio_Antagonist: University of Pittsburgh U2OS Androgen Receptor-Transcriptional Intermediary Factor 2 (AR-TIF2) Antagonism High Content Imaging Assay for Ratio of Nucleoli Translocation and Cytoplasm (AID 2283999; active = hit-call score of the fitted dose curve at least 0.9, where 1 is the maximum;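 note: antagonists lower the DHT-driven ratio of nucleolar to cytoplasmic red signal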)
# Sequence of Ratio of Nucleoli Translocation and Cytoplasm, AR (gene 367) (P10275 whole entry, looked up): as above
# Summary of the method: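 High-content imaging quantifies the red nucleolar:cytoplasmic fluorescence ratio in U2OS cells with AR-RFP and TIF2-GFP. Final concentrations are 20 uM (screen) or 0.195–50 uM (dose response), analysed against DHT as baseline.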
# [8] = molecular target: Ratio of Nucleoli Translocation and Cytoplasm, AR (gene 367) (UniProt P10275); assay: UPITT_HCI_U2OS_AR_TIF2_Nucleoli_Cytoplasm_Ratio_Agonist: University of Pittsburgh U2OS Androgen Receptor-Transcriptional Intermediary Factor 2 (AR-TIF2) Agonism High Content Imaging Assay for Ratio of Nucleoli Translocation and Cytoplasm (AID 2284000; active = hit-call score of the fitted dose curve at least 0.9, where 1 is the maximum;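 note: hits raise the red nucleolar to cytoplasm ratio above vehicle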)
# Summary of the method: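 U2OS cells expressing RFP-tagged human AR and GFP-tagged TIF2 were imaged by high-content fluorescence microscopy. The endpoint is the ratio of nucleolar to cytoplasmic red fluorescence, fitted for gain of signal relative to DMSO. Concentration-response spanned 0.195 to 50 uM final (0.5% DMSO).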
compound,measurement,setting,value
CN1C(=O)N(c2ccccc2Br)Cc2cnc(Nc3ccc4c(c3)OCC(CO)O4)nc21 (stereo not drawn),AC50,[1],35.1 µM (active)
same,AC50,[2],50 µM (active)
same,outcome,[3],inactive
same,AC50,[4],33.7 µM (active)
NC(=O)c1nc(-c2cccc(-c3cc(F)ccc3OCC(F)(F)C(F)(F)F)c2)n[nH]1,outcome,[5],inactive
same,AC50,[6],13.2 µM (active)
same,outcome,[7],inactive
same,AC50,[8],12.7 µM (active)
same,AC50,[1],6.26 µM (active)
same,AC50,[2],6.36 µM (active)
same,outcome,[3],inactive
same,outcome,[4],inactive
O=C1CCC(C2CCCCC2)CC1,outcome,[1],inactive
same,outcome,[2],inactive
same,outcome,[3],inactive
same,outcome,[4],inactive
CCCCCCCCCCCO,AC50,[1],80.1 µM (active)
same,outcome,[2],inactive
same,outcome,[3],inactive
CCCCCCCCN(C)CCCCCCCC,outcome,[5],inactive
same,outcome,[8],inactive
CN(C)C(=O)C1(N2CCCCC2)CCN(CC[C@@]2(c3ccc(Cl)c(Cl)c3)CN(C(=O)c3ccccc3)CCO2)CC1,outcome,[1],inactive
same,outcome,[2],inactive
same,outcome,[3],inactive
CCN(Cc1cccnc1)C(=O)c1cccc(Cl)c1[C@]1(C)C(=O)N(Cc2ccc(OC)cc2OC)c2ccc(Cl)cc21,outcome,[5],inactive
same,outcome,[6],inactive
same,outcome,[7],inactive
same,outcome,[8],inactive
same,AC50,[1],2.36 µM (active)
same,AC50,[2],2.17 µM (active)
same,outcome,[3],inactive
same,outcome,[4],inactive
C[C@]12CC[C@@H]3c4ccc(O)cc4CC[C@H]3[C@@H]1CC[C@H]2O,AC50,[1],36.1 µM (active)
same,outcome,[2],inactive
same,outcome,[3],inactive
same,outcome,[4],inactive
CC(C)(O)c1ccc(CNC(=O)c2cccnc2Oc2ccc3nonc3c2)cc1,outcome,[1],inactive
same,outcome,[2],inactive
same,outcome,[3],inactive
same,outcome,[4],inactive
CN(C)c1ccc(C(=C2C=CC(=[N+](C)C)C=C2)c2ccc(N(C)C)cc2)cc1,AC50,[5],0.262 µM (active)
same,AC50,[6],14.6 µM (active)
same,AC50,[7],2.66 µM (active)
same,outcome,[8],inactive
same,AC50,[1],50 µM (active)
same,AC50,[2],41.6 µM (active)
same,AC50,[3],61.6 µM (active)
same,AC50,[4],21.4 µM (active)
CC/C(=C(/CC)c1ccc(O)cc1)c1ccc(O)cc1,AC50,[1],8.17 µM (active)
same,AC50,[2],11.3 µM (active)
same,AC50,[3],6.72 µM (active)
same,AC50,[4],12 µM (active)
Cc1cc2c(cc1C(F)(F)F)N(C(=O)Nc1ccc(Oc3cccnc3C)nc1)CC2,outcome,[1],inactive
same,AC50,[2],10.9 µM (active)
same,outcome,[3],inactive
same,outcome,[4],inactive
CCCCCCCCCC(=O)O,outcome,[5],inactive
same,outcome,[7],inactive
same,outcome,[8],inactive
same,AC50,[1],23.2 µM (active)
same,outcome,[2],inactive
same,outcome,[3],inactive
same,outcome,[4],inactive
O=C1c2ccccc2C(=O)N1CCc1noc(-c2ccc(CN3CCCCCC3)s2)n1,AC50,[1],57.5 µM (active)
same,AC50,[2],39.8 µM (active)
same,outcome,[3],inactive
same,outcome,[4],inactive
CC(=O)N1CCN(c2ccc(OC[C@H]3CO[C@](Cn4ccnc4)(c4ccc(Cl)cc4Cl)O3)cc2)CC1,AC50,[1],8.55 µM (active)
same,AC50,[2],12.7 µM (active)
same,AC50,[3],9.46 µM (active)
same,outcome,[4],inactive
CCCCOC(=O)c1ccc(O)cc1,outcome,[5],inactive
same,outcome,[6],inactive
same,outcome,[7],inactive
same,outcome,[8],inactive
same,AC50,[1],23.7 µM (active)
same,AC50,[2],50 µM (active)
same,outcome,[3],inactive
same,outcome,[4],inactive
O=C(Nc1ccc(Cl)cc1)Nc1ccc(Cl)c(Cl)c1,AC50,[5],5.24 µM (active)
same,outcome,[7],inactive
same,outcome,[8],inactive
O=C(O)Cc1cc(I)c(Oc2ccc(O)c(I)c2)c(I)c1,AC50,[1],27 µM (active)
same,AC50,[2],50 µM (active)
same,outcome,[3],inactive
same,outcome,[4],inactive
Cc1occc1C(=O)Nc1ccc(C(=O)N2CCC(F)(F)/C(=C\C(=O)N3CCC(N4CCCCC4)CC3)c3ccccc32)cc1,outcome,[5],inactive
same,outcome,[6],inactive
same,outcome,[8],inactive
O=C(O)c1ccccc1C(=O)OCc1ccccc1,outcome,[5],inactive
same,outcome,[8],inactive
Cc1cc(F)ccc1-c1cc(N2CC[C@@H](O)[C@H]2CO)ncc1N(C)C(=O)C(C)(C)c1cc(C(F)(F)F)cc(C(F)(F)F)c1,outcome,[5],inactive
same,AC50,[6],40.8 µM (active)
same,AC50,[8],60.4 µM (active)
same,AC50,[1],40.8 µM (active)
same,AC50,[2],36.7 µM (active)
same,outcome,[3],inactive
same,outcome,[4],inactive
